This is a sample that favours compounds with a hit; in the whole collection about 2.1% have one here.
ARNT TACC3 PPI = ARNT/TACC3 interaction disruption; AlphaScreen His-ARNT PAS-B/GST-TACC3 binding, luminescence; TACC3 fragment carries E629A point mutation; inhibition, % at 9.99 µM; hit rate 0.66% among 390,000;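 active means mean inhibition of replicates at least 50% and at least half of replicates each reaching 50%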;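 further: 0% = complete ARNT plus TACC3 wells and 100% = ARNT alone without TACC3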
NSD2 inh = inhibitors of human histone methyltransferase NSD2; O96028; NSD2 peptide methylation, AlphaScreen, 120 min; inhibition, % at 12.5 µM; hit rate 0.54% among 310,000; in the data active means inhibition above about 50%
SIRT5 block = blocks human SIRT5 desuccinylation of peptide | Purified SirT5, succinyl-peptide AMC, trypsin-coupled fluorescence | inhibition, % at 15 µM | hit rate 1.1% among 330,000; in the data active means inhibition above about 15%
Target sequence (Q9NXA8 whole entry, looked up): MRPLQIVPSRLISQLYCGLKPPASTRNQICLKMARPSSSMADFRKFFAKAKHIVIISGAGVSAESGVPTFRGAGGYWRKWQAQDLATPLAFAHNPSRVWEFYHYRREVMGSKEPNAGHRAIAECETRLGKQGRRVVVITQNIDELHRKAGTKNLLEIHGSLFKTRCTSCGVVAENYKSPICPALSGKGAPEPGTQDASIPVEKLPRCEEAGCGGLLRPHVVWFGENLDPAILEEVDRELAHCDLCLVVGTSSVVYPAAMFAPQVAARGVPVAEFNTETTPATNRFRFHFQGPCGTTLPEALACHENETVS
PfHsp90 set2 = growth inhibition of yeast expressing Plasmodium Hsp90; S. cerevisiae expressing PfHsp90, BacTiter-Glo ATP, 48 h; yeast lacking PDR1 and PDR3 efflux regulators; inhibition, % at 9.4 µM; hit rate 0.32% among 310,000;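 active means every replicate shows inhibition above about 80%, whatever the replicate mean, limit read from the data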;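 further: 0% = DMSO neutral controls and 100% = 20 µM radicicol positive controls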
CASP6 VEID inh = inhibitors of human caspase-6; purified caspase-6, Z-VEID-R110 cleavage fluorescence; inhibition, % at 12.5 µM; hit rate 0.53% among 350,000; AID 686996;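 active means mean inhibition across replicates at least about 35%, with every replicate also reaching that limit, limit read from the data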;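 further: 0% = median of neutral control wells and 100% = no fluorescence left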
Target sequence (P55212 24-179 limits assumed): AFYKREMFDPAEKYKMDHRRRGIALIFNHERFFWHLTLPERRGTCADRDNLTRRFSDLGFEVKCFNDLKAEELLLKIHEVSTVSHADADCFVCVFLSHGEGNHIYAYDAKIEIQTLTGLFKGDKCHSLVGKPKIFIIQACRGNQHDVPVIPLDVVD
Target sequence (P55212 194-293 limits assumed): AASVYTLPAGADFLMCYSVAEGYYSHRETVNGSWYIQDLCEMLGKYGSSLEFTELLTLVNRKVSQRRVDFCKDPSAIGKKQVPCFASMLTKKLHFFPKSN
* marks the source's active call; other numbers are inactive results; / = no result shown.

SMILES	ARNT TACC3 PPI	NSD2 inh	SIRT5 block	PfHsp90 set2	CASP6 VEID inh
CCCCN1Cc2c(nc3cc(-c4ccco4)[nH]n3c2=O)C1=O	-3	6	-9	1	44*
CNC(=S)Nc1ccc2[nH]c(=O)[nH]c2c1	0	-2	21*	5	-5
CC(=O)COc1ncnc2c(Cl)cc(Cl)cc12	-1	0	-2	-28	-2
C[C@H](CO)N1C[C@H](C)[C@H](CN(C)Cc2ccc(C(=O)Nc3ccccc3N)cc2)Oc2ccc(NC(=O)Cc3ccccc3)cc2CC1=O	/	/	/	/	2
CCOC(=O)c1c(C)[nH]c(C)c1S(=O)(=O)NCC1CCN(Cc2cccc(Cl)c2)CC1	-2	8	16*	28	-10
O=C(N[C@H]1CC[C@H](CCn2cc(Cc3ccccc3)nn2)O[C@H]1CO)c1ccccn1	-3	/	-1	/	-1
COc1ccc(S(=O)(=O)Nc2ccc3c(c2)C(=O)N([C@@H](C)CO)C[C@@H](C)[C@@H](CN(C)S(=O)(=O)c2cccs2)OCCCC[C@H](C)O3)cc1	1	/	23*	/	1
CCCN1C[C@@H](C)[C@@H](OC)CN(C)C(=O)c2cc(NC(=O)CC(F)(F)F)ccc2OC[C@@H]1C	/	/	/	/	1
C[C@H]1CN([C@@H](C)CO)C(=O)c2cc(NC(=O)C3CCCCC3)ccc2O[C@@H]1CN(C)CC1CC1	-4	/	22*	/	/
CCOC(=O)N1CCN(c2ccc(C(=O)CC)cc2F)CC1	-10	-1	/	-5	/
Cc1onc(-c2ccccc2)c1C(=O)NCc1ccco1	-2	2	/	-3	/
Cc1ccc(S(=O)(=O)N[C@H]2CC[C@@H](CCn3cc(C4CCCC4)nn3)O[C@H]2CO)cc1	/	/	0	/	3
Cc1ccc(S(=O)(=O)N2[C@@H]3CNC[C@H]2C3c2ccc(-c3cccc(C)c3)cc2)cc1 (some centres undefined)	/	/	2	/	-1
CO[C@H]1CN(C)C(=O)c2cc(NS(=O)(=O)CC(F)(F)F)ccc2OC[C@@H](C)N(Cc2ccccn2)C[C@@H]1C	21	/	-2	/	1
CC(=O)N1[C@@H]2Cn3c(cccc3=O)[C@H]1[C@@H](C(=O)N[C@H](C)c1ccccc1)[C@@H]2CO	/	/	-5	/	1
O=S(=O)(c1ccc(F)cc1)N1CCCCN2[C@H](C1)[C@@H](c1ccc(C#CC3CC3)cc1)[C@@H]2CO	8	/	8	/	2
O=C(O)c1cccc(NC2=C(N3CCOCC3)C(=O)c3ccccc3C2=O)c1	24	29	-3	-1	11
Cc1cccc(S(=O)(=O)N2CCCCN3[C@H](C2)[C@H](c2ccc(-c4ccccc4)cc2)[C@@H]3CO)c1	-2	/	1	/	-1
C[C@@H]1CN([C@@H](C)CO)C(=O)Cc2cc(NS(=O)(=O)c3ccc(Cl)cc3)ccc2O[C@@H]1CN(C)CC1CCCCC1	4	/	20*	/	1
C[C@@H]1CN([C@H](C)CO)C(=O)Cc2cc(NC(=O)Nc3cccc4ccccc34)ccc2O[C@H]1CN(C)Cc1ccc2c(c1)OCO2	-1	/	17*	/	4
CN1CCN(S(=O)(=O)c2cccc(C(=O)N3CCN(c4ccccc4)CC3)c2)CC1	-1	-1	17*	10	4
C[C@H]1CN([C@@H](C)CO)C(=O)c2cccc(NC(=O)c3nc4ccccc4s3)c2O[C@H]1CN(C)C(=O)NC1CCCCC1	9	/	-1	/	2
CO[C@H]1CN(C)C(=O)c2ccc(NS(C)(=O)=O)cc2OC[C@@H](C)N(Cc2cncnc2)C[C@H]1C	/	/	-4	/	1
O=C(N/N=C/c1ccccn1)c1ccccc1	18	-13	4	-9	0
CC(=Cc1ccccc1)C=C1SC(=S)N(CCCC(=O)Nc2ccc(C(=O)O)cc2)C1=O	/	/	27*	/	41*
SMILES	ARNT TACC3 PPI	NSD2 inh	SIRT5 block	PfHsp90 set2	CASP6 VEID inh
CCCNC(=O)Nc1ccc2c(c1)C(=O)N(C)[C@@H]1CC[C@H](CC(=O)NC)O[C@@H]1CO2	-1	/	/	/	/
O=C(NCC1CCCCC1)[C@H]1[C@H](CO)[C@H]2Cn3c(ccc(-c4ccccc4F)c3=O)[C@@H]1N2	-2	/	-12	/	0
C(=N\NC(=Nc1ccccc1)c1ccccn1)/c1ccccn1	87*	-6	/	-7	/
CO[C@H]1CN(C)C(=O)c2ccc(NC(=O)c3nc4ccccc4s3)cc2OC[C@H](C)N(Cc2cncnc2)C[C@H]1C	0	/	/	/	0
CCOc1ccc2c(ccc(/C=C/c3cc(C)c4cccnc4c3O)[n+]2C)c1	65*	19	/	115*	/
Cc1nnc(NC(=O)c2ccc(F)c(S(=O)(=O)N3CCOCC3)c2)s1	-14	-1	/	15	1
CC(C)NC(=O)N(C)C[C@@H]1Oc2c(NS(C)(=O)=O)cccc2C(=O)N([C@H](C)CO)C[C@@H]1C	4	/	0	/	-2
COC(=O)c1ccc(N2C(=O)CC(N3CCC(O)(c4ccc(Br)cc4)CC3)C2=O)cc1 (centres undefined)	4	/	/	100*	/
O=c1c2ccccc2sn1-c1ccccc1	10	7	/	88*	/
O=C(N[C@@H]1CC[C@H](CCNS(=O)(=O)c2ccc(F)cc2)O[C@H]1CO)c1ccccn1	-11	/	-1	/	-1
COc1ccc(-c2cc(C(=O)N3CCN(c4cccc(C)c4C)CC3)c3ccccc3n2)cc1OC	-12	/	21*	/	-1
CCNC(=O)C[C@H]1CC[C@@H]2[C@H](COc3ccc(NC(=O)Nc4cccc(OC)c4)cc3C(=O)N2C)O1	1	/	/	/	/
O=C(c1ccco1)[C@@H]1[C@@H]2C(=O)N(c3ccc(Br)cc3)C(=O)[C@@H]2C2c3ccccc3C=CN21 (some centres undefined)	15	/	/	-7	/
CCOC(=O)c1ccc(N2C(=O)C=CC2=O)cc1	-4	/	/	130*	/
C[C@H](CO)N1C[C@H](C)[C@H](CN(C)C(=O)Cc2ccccc2)Oc2ncc(C3=CCCCC3)cc2C1=O	/	/	21*	/	1
O=C(/C=C/c1ccco1)NC(=S)Nc1ccccc1O	/	24	4	-56	51*
Cc1cccc(C)c1NC(=S)N(CCN(C)C)C(C)c1ccccn1 (centres undefined)	45*	-6	-5	5	1
Cc1occc1-c1nnc(-c2cc([N+](=O)[O-])cc([N+](=O)[O-])c2)o1	-4	3	-1	106*	-2
Cc1ccc(S(=O)(=O)Nc2ccc3c(c2)C(=O)N([C@@H](C)CO)C[C@H](C)[C@H](CN(C)Cc2ccc(C(F)(F)F)cc2)OCCCC[C@H](C)O3)cc1	10	/	15*	/	-1
COc1ccc(S(=O)(=O)Nc2ccc3c(c2)[C@H]2C[C@@H](CC(=O)O)O[C@H](CO)[C@H]2O3)cc1	-2	/	-5	/	0
COC(=O)c1ccc(COc2ccc(/C=C(\C#N)c3nc4ccccc4[nH]3)cc2OC)o1	-2	/	/	1	/
COCCCN=C1NN=C(c2cc(C)n(Cc3ccccc3Cl)c2C)CS1	3	53*	-1	/	-6
COc1cccc(-c2cn(CC[C@@H]3CC[C@H](NC(=O)CC4CC4)[C@@H](CO)O3)nn2)c1	-15	/	30*	/	-3

High-throughput results deposited in PubChem by Broad Institute.
